# About 83,000 compounds went through this panel and 20% of them were active in at least one assay; those are over-represented in the sample as a whole.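 Note: values are percent growth. 100 is the growth of untreated cells, values between 100 and 0 indicate rising inhibition; between -100 and 0 indicates cell death.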 A number with no mark means an inactive call. The source made the active and inactive calls. How the source made its calls: active means growth percent below 10; inactive means the rest.
# How the values were obtained:
# Assay in all cases: NCI-60 one-dose screen, 48 h (100 = growth as untreated, 0 = no growth, -100 = all killed)
# Settings in all cases: 10 µM unless noted
# SK-MEL-2 melanoma = tested on: SK-MEL-2 melanoma
# EKVX NSCLC = tested on: EKVX NSCLC
# SN12C renal = tested on: SN12C renal
# UO-31 renal = tested on: UO-31 renal
# TK-10 renal = tested on: TK-10 renal
# ACHN renal = tested on: ACHN renal
# CAKI-1 renal = tested on: CAKI-1 renal
# A498 renal = tested on: A498 renal
# CCRF-CEM leukemia = tested on: CCRF-CEM leukemia
# MOLT-4 leukemia = tested on: MOLT-4 leukemia
# SR leukemia = tested on: SR leukemia
# RPMI-8226 leukemia = tested on: RPMI-8226 leukemia
# OVCAR-8 ovarian = tested on: OVCAR-8 ovarian
# OVCAR-5 ovarian = tested on: OVCAR-5 ovarian
# OVCAR-4 ovarian = tested on: OVCAR-4 ovarian
# SK-OV-3 ovarian = tested on: SK-OV-3 ovarian
# IGROV1 ovarian = tested on: IGROV1 ovarian
# OVCAR-3 ovarian = tested on: OVCAR-3 ovarian
# HS 578T breast = tested on: HS 578T breast
# NCI/ADR-RES ovarian = tested on: NCI/ADR-RES ovarian
Structure (SMILES),growth (SK-MEL-2 melanoma),growth (EKVX NSCLC),growth (SN12C renal),growth (UO-31 renal),growth (TK-10 renal),growth (ACHN renal),growth (CAKI-1 renal),growth (A498 renal),growth (CCRF-CEM leukemia),growth (MOLT-4 leukemia),growth (SR leukemia),growth (RPMI-8226 leukemia),growth (OVCAR-8 ovarian),growth (OVCAR-5 ovarian),growth (OVCAR-4 ovarian),growth (SK-OV-3 ovarian),growth (IGROV1 ovarian),growth (OVCAR-3 ovarian),growth (HS 578T breast),growth (NCI/ADR-RES ovarian)
O=S(=O)(NCCCNc1nccc(-c2[nH]c(-c3ccccc3)nc2-c2ccc(Cl)c(O)c2)n1)c1cccc(F)c1,18.5%,65.2%,68.2%,56.6%,98.2%,57.2%,56.1%,101%,32.9%,40.3%,39.4%,41.1%,50.1%,85.4%,71.8%,105%,57.9%,60.3%,96.2%,73.2%
CCNC(=O)N1CCc2cc(OC)c(OCCc3ccc(OC)c(N)c3)cc2C1c1ccc(C)cc1C (configuration not stated),4.33% (active),44%,22.6%,30.4%,56.1%,27.6%,22.9%,-5% (active),34.5%,29.3%,15.3%,20.1%,24.4%,33.5%,57.6%,52.8%,21.4%,–,11.7%,17.9%
NC(N)=Nc1ccc(Oc2cccc(Oc3ccc(Cl)c(C(F)(F)F)c3)c2)cn1,-36.3% (active),-7.2% (active),-86.6% (active),49.7%,-27.1% (active),-99.7% (active),9.01% (active),15.1%,-29.8% (active),-48.7% (active),-58.9% (active),-49.5% (active),-50.8% (active),-74.5% (active),-76.8% (active),75.8%,-81.7% (active),-95% (active),79.8%,-6.8% (active)
COc1cc2oc(-c3cccc(N)c3)cc(=O)c2c(OC)c1OC,102%,104%,96.6%,80.6%,96.9%,103%,83.5%,101%,102%,106%,87.2%,97.8%,98.7%,101%,99.7%,125%,107%,–,115%,106%
c1cc(-c2nc3ccc4[nH]ncc4c3c3c2CCCC3)[nH]n1,29.1%,60.8%,75%,50.7%,36%,32.6%,27.6%,16.2%,46.7%,67.8%,7.95% (active),55.1%,70.2%,89%,89.6%,9.7% (active),44.5%,–,41.3%,78.8%
CC(C)C[C@@H]1N[C@@]2(C(=O)Nc3ccccc32)[C@@H](c2ccc(F)cc2)[C@@H]1C(=O)c1ccc(O)cc1,102%,79.9%,96.5%,58.3%,120%,80.1%,67.3%,94.5%,85%,77.5%,73.5%,91.2%,97.1%,95.6%,89.6%,108%,53.4%,96.9%,84.5%,94.1%
CCOc1cccc(-c2nc3sccn3c2-c2ccnc(S(C)(=O)=O)n2)c1,108%,101%,98.4%,97.1%,119%,87.6%,86.3%,73.3%,99.6%,101%,68.2%,97.1%,102%,106%,87%,112%,94.2%,–,102%,103%
CCN(CC)CCn1c2ccc(O)cc2c2sc3cc(OC)ccc3c(=O)c21,55.6%,43.5%,21.5%,26.8%,61.7%,12.4%,14.5%,73.3%,21.8%,5.44% (active),-13.4% (active),-13.1% (active),19.3%,44.7%,28.2%,74.7%,19.2%,41.8%,63.6%,20.8%
CCc1cccc2c3c(sc12)C(c1ccc(OC)cc1)C(C#N)=C(/N=C/c1ccc(Cl)cc1)O3 (configuration not stated),-27.5% (active),47.6%,41.8%,37.8%,80.7%,43%,42.1%,-7.61% (active),16.3%,22.5%,1.27% (active),10.9%,21.8%,45.7%,73.9%,40.4%,42.6%,–,-7.21% (active),0.0091% (active)
COc1cccc2c1CN(C(=O)c1ccc(O)c(C(=O)N3Cc4ccc(OCCC[P+](c5ccccc5)(c5ccccc5)c5ccccc5)cc4C3)c1)C2,61.5%,52.4%,90.4%,77.3%,116%,96.6%,82.3%,107%,71.1%,93.6%,35.3%,26.2%,79.5%,123%,84%,112%,43.9%,–,49.5%,103%
CCNC(=O)N1CCc2cc(OC)c(OCCc3ccc(OC)cc3)cc2C1c1ccc(OC)cc1C (configuration not stated),19%,45.5%,30.2%,30%,38.1%,26.9%,26.9%,-11.1% (active),36.3%,21.2%,4.44% (active),13.6%,27.6%,35.9%,50.3%,45.9%,27.8%,–,1.32% (active),12.3%
Cc1ccc(C2=Nn3c(nnc3-c3ccccc3)SC2)cc1,-14.8% (active),39.3%,47.5%,43.1%,48.3%,52.1%,34.4%,-12.4% (active),23.6%,44.4%,14%,23.1%,25.9%,62.9%,67.3%,24.7%,49.5%,–,19.6%,14.1%
COc1ccc(NC(=O)CSc2nnc(-c3ccc4nc(-c5ccc(OC)c(OC)c5)[nH]c4c3)o2)cc1OC,103%,107%,100%,73.5%,117%,94.2%,94.7%,93.3%,86%,86.6%,–,98.6%,101%,95.2%,106%,120%,91.3%,108%,97.5%,96.1%
Cc1nn(-c2ccccc2)c2ncnc(N/N=C/c3cccc(O)c3)c12,22.6%,81.6%,44.4%,40.7%,56.4%,50.6%,48.7%,48.2%,27%,22%,–,22.7%,59.2%,77.1%,–,88.4%,54.9%,41.5%,56.9%,23.3%
C=C(C)[C@@H]1CC[C@]2(COCCCNCCC#N)CC[C@]3(C)[C@H](CC[C@@H]4[C@@]5(C)CC[C@H](OCCCNCCC#N)C(C)(C)[C@@H]5CC[C@]43C)[C@@H]12,93.7%,36.1%,52%,41.3%,74.9%,65.3%,34.8%,43.3%,–,28.2%,-18.4% (active),34%,66.6%,83.7%,23.9%,97.8%,72.1%,71%,72.6%,37.3%
O=C(CN1CCN(c2cc(=O)[nH]c3ccc(F)cc23)CC1)Nc1ccc(Cl)cc1,66.2%,69.9%,60.8%,75.2%,62.2%,57%,72.6%,54.9%,–,92.4%,84.3%,104%,33.3%,86.2%,29.7%,65.1%,67.1%,60.5%,34.6%,76%

# From PubChem BioAssay (NCI)
